The supplement of paper PMC3334620
In all, about 33,000 sequences were measured (“E-score (-0.5 to 0.5)”: median about -0.016, highest 2% from about 0.32 on). What follows is part of a selection rich in the highest values, with near analogues and random picks from the rest.

Target: T1, Stp1 (UniProt B3LFK1)
T1 sequence: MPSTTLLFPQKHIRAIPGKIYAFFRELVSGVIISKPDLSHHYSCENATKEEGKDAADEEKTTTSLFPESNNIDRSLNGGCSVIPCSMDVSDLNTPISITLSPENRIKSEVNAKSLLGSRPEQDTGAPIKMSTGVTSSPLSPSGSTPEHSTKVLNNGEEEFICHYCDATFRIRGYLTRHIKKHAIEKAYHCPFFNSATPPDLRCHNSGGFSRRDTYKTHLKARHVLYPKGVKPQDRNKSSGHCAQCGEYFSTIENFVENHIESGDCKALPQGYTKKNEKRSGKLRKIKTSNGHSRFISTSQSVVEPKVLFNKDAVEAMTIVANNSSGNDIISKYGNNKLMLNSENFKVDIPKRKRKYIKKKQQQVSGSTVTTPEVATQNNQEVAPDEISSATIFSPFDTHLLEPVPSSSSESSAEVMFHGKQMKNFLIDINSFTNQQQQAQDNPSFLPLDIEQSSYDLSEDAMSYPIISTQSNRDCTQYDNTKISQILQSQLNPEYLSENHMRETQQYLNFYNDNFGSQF
Assay: PBM E-score (8-mer binding enrichment) (E-score (-0.5 to 0.5)); higher = stronger / more preferred TF binding
Conditions: protein concentration: 200 nM; construct: GST-full length
Method in brief: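 Yeast transcription factors carrying a GST tag, as full-length proteins or DNA-binding domains, were produced by PURExpress in vitro transcription/translation. About 100-200 nM protein was applied to universal all-10-mer Agilent arrays, double-stranded by primer extension on fresh or once-stripped slides. Bound protein was detected with fluorescent anti-GST, and scans were normalised with masliner. The Universal PBM Analysis Suite gave each ungapped eight-base word, pooled with its reverse complement, an E-score, a modified Wilcoxon-Mann-Whitney statistic.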

Sequence | PBM E-score
CCTCCAGA | 0.0135
AAGCTGTC | -0.113
CGTGCCCA | 0.235
GCGGCAAC | 0.384
TACCGCAA | 0.117
AGGCACAC | 0.0169
AGCGCGCG | 0.196
ACCCTAGA | -0.227
CTTCCCAC | -0.0242
ATGCTTGC | -0.24
ACGGCGAT | 0.479
ATGCGCCA | 0.0976
CCAGGTGC | -0.187
ATCGGCTC | 0.136
TCCGGCAA | -0.00549
CGCCGCAG | 0.436
TCGTATAA | 0.136
CACGCCGA | 0.0798
AACGCGCG | 0.232
TATAAATA | 0.198
ACGCCGGG | -0.0857
CTGCCCCC | -0.327
CCCGCACG | 0.222
CAACGCCC | 0.0959
ACAAAGTG | -0.0329

Sequence | PBM E-score
ATGATCAT | 0.17
ACGGCGTA | 0.448
AAACGCCT | 0.141
AGACGGGA | -0.12
CCTAATCA | -0.0333
AATGCCTC | 0.308
ATAGAAAT | 0.197
ACGGCAGT | 0.403
CGGCAACC | 0.266
ATTCGCCA | 0.0506
CAACGGAG | -0.0687
CGCTGAAG | -0.108
AATGCGGG | 0.174
GTCTGTCA | -0.00712
AGGCGCTA | 0.358
CGGCACGA | 0.459
CGGCTCAG | 0.379
CACAGCCG | 0.327
ACGGATAC | 0.249
ATACGGCC | 0.406
AACACGGA | 0.199
ACGGCGTG | 0.455
AGCCGCAA | 0.188
ACGTGCCC | 0.18
ATAAATGG | 0.0779

Sequence | PBM E-score
CCCATGCC | -0.0109
ACTGCCGC | 0.412
AGTGCCTA | 0.21
CATCACTC | -0.0239
TGGCGTAA | 0.0095
CCGTTCTA | 0.237
GCGCTCGA | 0.0767
ATGGCGTG | 0.102
AAGGCAGA | -0.164
AGAGCCGG | -0.0632
GGCCGTGA | 0.126
CGATAAAC | 0.0166
GCCGTTCC | 0.432
ATCGGCTA | -0.108
AGGGCACC | 0.0197
GCGCCTCC | 0.293
ATGCCGTC | 0.406
ACCGGCAG | -0.121
AGGCAGAG | -0.00743
CGCCCCGC | 0.221
ATGGCAGC | 0.00395
ACGGCGTC | 0.472
CGCAAAAG | 0.0708
CAGGCGCG | 0.113
CGAACCTC | -0.0892

Sequence | PBM E-score
ATAACCCC | -0.223
AAAATGCT | 0.164
ATTCCGTA | 0.106
GGCATTAC | 0.364
AAAGGATT | -0.109
TCGCGGCA | 0.346
AATATAAT | 0.0522
CAGTCTCC | -0.209
GACTGACC | -0.312
TCGTGGCA | 0.102
GCCTACAC | -0.0439
GCAGTGCC | 0.253
CGACGGCC | 0.0289
GATGCAGA | -0.0503
TGCGCTAA | -0.0463
AGGCGCGA | 0.392
ATGAGCTG | -0.175
CAGGGCAG | -0.114
GCGCCTGA | 0.16
AAAGAACA | -0.0165
ACGCGGGA | 0.0444
TAACAGCA | 0.174
ACTCACAA | -0.0902
AGTGGGGC | -0.231
GATTTGCC | 0.219

Sequence | PBM E-score
CCGGCTCC | -0.129
GTCACGGA | -0.0129
CATGATTA | 0.171
AAGCTAAG | -0.136
ATCCGTAC | 0.28
CGTGCCCC | 0.0449
CCGGCGGA | 0.0459
ACCTACAT | -0.177
ATGCGCGG | 0.307
CGCGCGTC | 0.16
ATGGTTGC | -0.177
ATGTCCTC | -0.113
GACACGGC | 0.479
ATAAGGCC | 0.0529
ACTTAGGC | -0.0486
CCTGCGCC | 0.295
GCGCGCGA | 0.285
ACCGCGCT | 0.077
GCCGTTCA | 0.441
AGACGCCG | 0.405
AAGCACGG | 0.295
